Screens deposited in PubChem BioAssay by National Center for Advancing Translational Sciences (NCATS).
Rab9 prom act: activates the Rab9 promoter | Potency, µM (series often up to 9.22 µM), for the others: top-dose activation, negative = inhibition, usual class: activators | AID 485297 | Huh7 Rab9 promoter-luciferase reporter, luminescence, 24 h | hit rate 2.8% among 320,000; note: % of control where 0% means no effect; nearly all actives have a fitted effect of over 60% in size
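Measured in stably transfected Huh7 cells bearing a Rab9 promoter–luciferase construct: 24 h compound treatment at 37 °C, followed by luminescence detection.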
ELG1 genotox: induces genotoxicity in HEK293T cells with luciferase-tagged ELG1 | Potency, µM (doses to about 46 µM), for the others: at the highest dose activity change, positive = activation, usual class: activators | AID 504466 | hit rate 1.3% among 330,000 | HEK293T ELG1-luciferase reporter, luminescence, 16 h; note: % of control where 0% means no effect; nearly all actives have a fitted effect of over 60% in size
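Cells (2,000/well) expressing the ELG1-luciferase fusion are dosed by pin tool and kept 16 hr at 37 °C, 5% CO2. Signal comes from ONE-Glo luciferase reagent after 30 min at room temperature.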
SMN2 splice enh: enhancers of SMN2 splice variant expression; HEK293 SMN2-luciferase splicing reporter, luminescence, 30-36 h; Potency, µM (highest dose often 46.1 µM), without a hit: at the top dose activity change, positive = activation, usual class: activators; hit rate 2.8% among 210,000; AID 1458; note: % of control where 0% means no effect; nearly all actives have a fitted effect of over 55% in size
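HEK293 cells carry an SMN2 […]–luciferase reporter in which exon 7 inclusion puts luciferase in frame. Cells were plated 10-12 h before compound addition, then incubated 30-36 h at 37C. ONE-Glo luminescence was read; sodium butyrate at 4.5 mM final served as control.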
NPC1 promoter act: NPC1 promoter activation | AID 485313 | Potency, µM (series often up to 9.22 µM), for inactives: at the top dose activation, hits mostly activators | hit rate 2.4% among 320,000 | Huh7 NPC1 promoter luciferase reporter, 24 h; note: % of control where 0% means no effect; nearly all actives have a fitted effect of over 60% in size
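Luciferase expression driven by the NPC1 promoter was measured in stably transfected Huh7 cells after a 24 h compound incubation, using a luciferase reagent and a luminescence read.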
FLuc counter: inhibits or activates purified firefly luciferase, miR-21 counter-screen | P08659 | purified FLuc, Km substrates, luminescence inhibition | Potency, µM (top dose mostly 57.5 µM), for the others: at the highest dose activity change, negative = inhibition, actives largely listed as inhibitors | hit rate 6.9% among 360,000 | AID 588342;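 note: plate controls were vehicle for no effect and reference inhibitor for full effect; nearly all actives have a fitted effect of over 55% in size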
Target sequence (P08659 whole entry, looked up): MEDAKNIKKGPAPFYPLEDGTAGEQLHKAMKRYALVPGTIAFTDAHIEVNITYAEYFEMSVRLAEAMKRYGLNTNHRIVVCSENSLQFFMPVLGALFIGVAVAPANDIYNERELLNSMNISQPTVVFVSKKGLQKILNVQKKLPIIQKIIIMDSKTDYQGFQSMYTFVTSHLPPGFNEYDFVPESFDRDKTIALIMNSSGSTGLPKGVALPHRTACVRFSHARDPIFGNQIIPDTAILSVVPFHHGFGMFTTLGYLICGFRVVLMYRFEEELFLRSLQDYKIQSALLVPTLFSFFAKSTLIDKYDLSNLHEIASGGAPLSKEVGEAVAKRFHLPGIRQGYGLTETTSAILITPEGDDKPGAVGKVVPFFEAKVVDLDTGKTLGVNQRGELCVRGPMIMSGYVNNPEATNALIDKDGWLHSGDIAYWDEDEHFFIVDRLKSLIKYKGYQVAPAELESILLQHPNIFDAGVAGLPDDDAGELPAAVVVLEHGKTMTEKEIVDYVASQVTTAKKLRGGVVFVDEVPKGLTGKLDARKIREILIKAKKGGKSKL
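Biochemical qHTS of compounds, final roughly 60 µM downward over six points, against 10 nM purified firefly luciferase using Km concentrations of substrates (10 uM D-luciferin, 10 uM ATP) in Tris acetate pH 7.5 buffer; luminescence output.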
* = called active by the depositor; u = inconclusive; x = no result given; [ ] = remark or other dose. Shown are actives, neighbours in structure and some others; about 7.4% of the full set was active somewhere. Calls come from the whole dose curve; as a rule, active = well fitted curve in the direction sought with a large enough effect; inconclusive = small, poorly fitted or top-dose-only effect, or another doubt; inactive = no such curve, though single readings can be large; an effect the other way counts as inactive or inconclusive. Potency is the fitted concentration of half-maximal effect.

SMILES	Rab9 prom act	ELG1 genotox	SMN2 splice enh	NPC1 promoter act	FLuc counter
O=C(Cn1c(-c2cccs2)cc2cc(Cl)ccc21)N1CCCCC1	x	x	x	x	-12%
O=C(COC(=O)c1ccc[nH]c1=O)NCCc1ccc(Cl)cc1Cl	0.5µM*	u	x	0.4µM*	11µM*
O=C(NCCCN1CCN(c2ccc(F)cc2)CC1)c1sc2ncccc2c1-n1cccc1	x	x	x	x	2%
CCc1ccccc1NC(=O)C1CCCN(C(=O)c2cnn(-c3ccccc3)c2-n2cccc2)C1 (stereo unspecified)	x	x	-6%	x	-11%
Cn1c(SCc2nc3ccccc3c(=O)[nH]2)nc2ccccc21	9%	2%	14%	9%	-28%
Cc1cccc(NC(=O)c2c(C)nn(-c3ccccc3)c2Cl)c1	u	11%	19%	u	13µM*
CCOc1ccccc1NC(=O)c1c2c(nc3ccccc13)C(=O)N(C1CCCCC1)C2	x	x	x	x	-6%
COc1ccc(C(=O)NCC(c2cccs2)S(=O)(=O)c2ccc(F)c(C)c2)cc1 (stereo unspecified)	x	x	x	x	-11%
CCOC(=O)c1sc(NC(=S)NC(=O)C2CC2)cc1C	-5%	u	x	0%	2%
O=S(=O)(N/N=C/c1ccc2c(c1)OCCO2)c1ccccc1	4%	0%	-6%	8%	u
Cc1cccc2nc(CSc3nnc4ccccn34)cn12	x	x	u	x	11µM*
CC(C)c1ccc(/C=N/NC(=O)c2cccc(Cl)c2)cc1	2.8µM*	21µM*	16µM*	2.8µM*	2.7µM*
Cc1ccc(NC(=O)/C(=C\c2ccco2)NC(=O)c2ccco2)cc1	-9%	5%	x	1%	-17%
Cc1cc(C)nc(Nc2n[nH]c(-c3cccc4ccccc34)n2)n1	30%	3%	-12%	26%	12µM*
Oc1ccccc1-c1cc(-c2ccc(F)cc2)n[nH]1	7%	5.8µM*	x	u	3.4µM*
COc1cc(C(=O)Nc2ccc3c(c2)ncn3C)cc(OC)c1OC	-25%	u	x	-27%	u
CN(C)C(=O)CCCc1nc(-c2ccc(Cl)cc2)no1	3.2µM*	15µM*	14%	u	u
CCc1cccc(C)c1NC(=O)CCCn1c(C)c2cnn(-c3ccccc3)c(=O)c2c1C	x	x	-17%	x	-8%
CCOc1cc(/C=N\Nc2ncc(F)c(N3CCOCC3)n2)ccc1Oc1nc(Cl)ncc1F	-15%	-10%	x	-6%	21µM*
Cc1nc2ccc(S(=O)(=O)N(CC(=O)Nc3cccc(F)c3)Cc3ccccc3)cc2s1	x	x	x	x	-10%
COC(=O)c1ccc(NC(=O)c2ccc3nc(C)sc3c2)cc1	0.71µM*	u	x	0.79µM*	-12%
O=C(NCc1ccco1)c1cc2ccc(O)cc2oc1=O	u	u	8%	u	11µM*
Cn1c(=O)cc(OCCCC(=O)Nc2ccccn2)c2ccccc21	-7%	21µM*	21%	-5%	2%
CN1C(=O)/C(=C\c2ccc(N(C)C)cc2)OC1=S	u	11%	x	u	u
CC(=O)Nc1nc(COc2ccc3ccccc3c2)cs1	6.3µM*	u	4%	2.8µM*	12µM*
SMILES	Rab9 prom act	ELG1 genotox	SMN2 splice enh	NPC1 promoter act	FLuc counter
Cc1ccc(NC(=O)C(=O)NCCCN2CCCC2=O)cc1	1.4µM*	2.1µM*	x	2.2µM*	12µM*
O=C(Nc1ccc2ccccc2c1)c1ccccc1F	0.63µM*	2.6µM*	x	0.5µM*	1.3µM*
Cc1ccc2nc(SCC(=O)c3ccccc3)nc(=O)n2c1	u	u	x	2.5µM*	11µM*
CC(=O)Nc1cccc(N/C=C(\C=O)c2nc3ccccc3o2)c1	19%	11%	u	15%	19µM*
O=C(CSc1ncccc1-c1nc2ccccc2[nH]1)NC1CC1	-11%	3%	17%	0%	u
CCCC[C@H]1C[C@@H]1[C@@H]1N(C(C)=O)[C@H](c2cccc(OC)c2)CC12CC2	x	x	-16%	x	x
Cc1ccc[n+](CC(=O)Nc2c(Cl)cc(Cl)cc2Cl)c1	24%	11%	x	11%	19µM*
